Records with an inconclusive call do not appear. Active and inactive are the calls of the source. Rule for the calls: active = hit-call score of the fitted dose curve at least 0.9, where 1 is the maximum; inconclusive = response in the unintended direction; inactive = score below 0.9.
The compounds below were run against Estrogen receptor (Homo sapiens) (UniProt P03372) (assay: NVS_NR_hER: NovaScreen (NVS) Nuclear Receptor Binding Assay for human Estrogen Receptor (ER) (AID 2283348)).
Procedure: NVS_NR_hER is a biochemical, single-readout assay that uses extracted gene-proteins from MCF7 in a cell-free assay. Measurements were taken 18 hours after chemical dosing in a 96-well plate.NVS_NR_hER is one of one assay component(s) measured or calculated from the NVS_NR_hER assay. It is designed to make measurements of radioligand binding, a form of binding reporter, as detected with scintillation counting signals by Lysate-based radiodetection technology.Data from the assay component NVS_NR_hER was analyzed into 1 assay endpoint. This assay endpoint, NVS_NR_hER, was analyzed in the positive analysis fitting direction relative to DMSO as the negative control and baseline of activity. Using a type of binding reporter, loss-of-signal activity can be used to understand changes in the binding as they relate to the gene ESR1. Furthermore, this assay endpoint can be referred to as a primary readout, because the performed assay has only produced 1 assay endpoint. To generalize the intended target to other relatable targets, this assay endpoint is annotated to the nuclear receptor intended target family, where the subfamily is steroidal.
Binding assays used specific radioligands (tritiated, iodinated) with non-radioactive competitive displacement ligands in agonist or antagonist protocols (as indicated) and various reference compounds and inhibitors to titrate specific binding to receptors and transporters. Most enzyme assays (CYPs, kinases, phosphatases, proteases, HDACs) used recombinant protein and specific substrates (fluorescence mostly, some colorimetric and radioactive) and inhibitors, followed by a biochemical separation of substrate and product. All assays for the biochemical HTS were initially run in duplicate at a single concentration (10 uM for CYP450 assays and 25 uM for all others). […] Each assay was run with positive and negative controls, and concurrent controls on every plate. The follow-up (secondary) screen tested active chemical-pairs in concentration series, as well as a few additional assays not tested in the primary screen, some selected negative inactives, and several cases re-run in the concentration series for confirmatory purposes.

Sequence of Estrogen receptor (Homo sapiens) (P03372 whole entry, looked up): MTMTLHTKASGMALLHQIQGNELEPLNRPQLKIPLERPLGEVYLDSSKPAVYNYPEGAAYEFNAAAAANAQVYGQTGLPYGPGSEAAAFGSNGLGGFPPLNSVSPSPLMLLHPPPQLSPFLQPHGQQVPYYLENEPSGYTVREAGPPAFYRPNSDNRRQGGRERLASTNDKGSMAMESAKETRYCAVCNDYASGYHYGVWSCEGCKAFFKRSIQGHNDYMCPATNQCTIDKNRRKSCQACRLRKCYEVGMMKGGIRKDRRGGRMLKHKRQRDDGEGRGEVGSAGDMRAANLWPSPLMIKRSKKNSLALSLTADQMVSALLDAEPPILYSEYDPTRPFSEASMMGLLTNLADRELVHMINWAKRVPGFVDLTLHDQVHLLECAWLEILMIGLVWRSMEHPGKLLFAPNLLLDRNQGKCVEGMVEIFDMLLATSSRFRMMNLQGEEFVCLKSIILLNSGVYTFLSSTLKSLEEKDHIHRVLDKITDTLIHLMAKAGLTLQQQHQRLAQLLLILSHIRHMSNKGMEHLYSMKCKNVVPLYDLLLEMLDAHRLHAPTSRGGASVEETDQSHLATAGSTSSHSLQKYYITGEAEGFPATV

Compound	outcome
CNC(=O)Oc1cccc2ccccc12	inactive
OC(c1ccc(Cl)cc1)(c1ccc(Cl)cc1)C(Cl)(Cl)Cl	inactive
CC1(C)C(C=C(Cl)Cl)C1C(=O)OC(C#N)c1cccc(Oc2ccccc2)c1 (stereo not given)	inactive
CCCCC(C#N)(Cn1cncn1)c1ccc(Cl)cc1 (stereo not given)	inactive
Nc1cnn(-c2ccccc2)c(=O)c1Cl	inactive
CC(C)=CC1C(C(=O)OCc2coc(Cc3ccccc3)c2)C1(C)C (stereo not given)	inactive
CCSC(=O)N1CCCCCC1	inactive
CCN(CC)c1nc(C)cc(OP(=S)(OC)OC)n1	inactive
Cc1c(COC(=O)[C@@H]2[C@H](/C=C(\Cl)C(F)(F)F)C2(C)C)cccc1-c1ccccc1	inactive
CC(C)(C)C(=O)C(Oc1ccc(Cl)cc1)n1cncn1 (stereo not given)	inactive

Source: PubChem BioAssay (EPA / NIEHS)
